TDP1 cell CPT: DT40-hTDP1 cell growth loss with CPT; chicken DT40 Tdp1-/-;hTDP1 cells + 20 nM CPT, ATP luminescence, 48 h; Potency, µM (titrated, usually from 46.2 µM), without a hit: top-dose activity change, negative = growth inhibition, hits mostly inhibitors; 12% of 420,000 active; AID 686979; also: potency is read from the fitted curve at half-maximal effect; nearly all actives have a fitted effect of over 55% in size
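Cell growth measured by CellTiter-Glo luminescence after a minimum 48 h, 37 C compound exposure with 20 nM CPT in Tdp1-knockout DT40 cells stably expressing hTDP1, seeded 400/well; qHTS titration format.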
DT40 TDP1 no CPT: qHTS for Inhibitors of human tyrosyl-DNA phosphodiesterase 1 (TDP1): qHTS in cells in absence of CPT. DT40 Tdp1-/- hTDP1 cells, no CPT, ATP luminescence, 48 h. Potency, µM (series often up to 46.2 µM), inactives show at the top dose activity change, negative = growth inhibition, hits mostly inhibitors. 15% of 420,000 active; also: potency is read from the fitted curve at half-maximal effect; nearly all actives have a fitted effect of over 55% in size
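Stably hTDP1-transfected Tdp1-null chicken DT40 cells were treated with library compounds minus camptothecin and grown for at least 48 hr at 37 °C, after which cellular ATP was quantified by luminescence.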
LDHA inh: LDHA (human) enzyme inhibition; AID 1347041; P00338; purified LDHA, NADH/diaphorase-resazurin fluorescence; stronger effect = lower value; activity change, % (values are at about 110 or 230 µM); 0.15% of 480,000 active; in the data active = activity change below about -30%; inconclusive = mostly about -25% to -30%;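 also: plate controls were DMSO wells for no effect and wells without enzyme for full effect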
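Remaining NADH was detected by diaphorase (0.133 mg/mL) converting 37 µM resazurin to fluorescent resorufin, read at 0 and 20 minutes. The preceding 5-minute room-temperature reaction used 2 nM LDHA, 0.2 mM sodium pyruvate and 0.06 mM NADH at pH 7.4.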
RORg inh: ROR gamma (mouse) transcription inhibition; Potency, µM (highest dose often 53.6 µM), for inactives: at the highest dose activity change, negative = inhibition, hits mostly inhibitors; Drosophila S2 Gal4-RORgamma UAS-luciferase reporter, 20 h; P51450; AID 2551; 5.4% of 310,000 active; also: potency is read from the fitted curve at half-maximal effect; nearly all actives have a fitted effect of over 60% in size
Target sequence (P51450 whole entry, looked up, the tested form may be a part): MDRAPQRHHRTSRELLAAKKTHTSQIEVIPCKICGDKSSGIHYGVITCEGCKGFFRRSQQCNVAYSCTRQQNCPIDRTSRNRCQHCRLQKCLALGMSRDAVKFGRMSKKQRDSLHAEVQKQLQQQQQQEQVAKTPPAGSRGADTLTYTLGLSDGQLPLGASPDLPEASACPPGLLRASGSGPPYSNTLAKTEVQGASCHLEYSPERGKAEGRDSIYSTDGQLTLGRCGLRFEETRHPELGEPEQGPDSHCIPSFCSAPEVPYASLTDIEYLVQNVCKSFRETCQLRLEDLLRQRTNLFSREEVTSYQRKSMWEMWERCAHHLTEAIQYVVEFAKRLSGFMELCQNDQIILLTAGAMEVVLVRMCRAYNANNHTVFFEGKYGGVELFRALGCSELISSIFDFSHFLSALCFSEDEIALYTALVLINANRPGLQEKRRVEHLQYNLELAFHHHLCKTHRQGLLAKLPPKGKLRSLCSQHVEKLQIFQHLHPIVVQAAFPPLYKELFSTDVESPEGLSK
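Stable Schneider cell line, Gal4 DNA-binding domain fused to ROR gamma, UAS-luciferase. Cmpd 1 hr RT → CuSO4 700 uM final → 20 hr RT → luciferase reagent 10 min → luminescence.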
VP16 counter: counter-screen for ROR gamma inhibitors: Gal4-VP16 reporter; Drosophila S2 Gal4-VP16 UAS-luciferase, luminescence, 20 h; 3.5% of 310,000 active; Potency, µM (top dose mostly 53.6 µM), for the others: at the highest dose activity, negative = inhibition, actives largely listed as inhibitors; AID 2546;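 also: Gal4-VP16 expression switched on by copper sulfate through the metallothionein promoter; potency is read from the fitted curve at half-maximal effect; nearly all actives have a fitted effect of over 50% in size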
IL1B secr inh: blocks inflammasome-driven IL-1 beta release. 4.7% of 360,000 active. THP-1 LPS/ATP IL-1B secretion, AlphaLISA, 16 h; stronger effect = lower value. AID 743279. activity change, % at 57.5 µM; in the data active = activity change below about -50%; inconclusive = mostly about -30% to -49%
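Secreted IL-1B measured by AlphaLISA bead assay after 16 h compound exposure of THP-1 cells; compounds (final up to 57.5 uM) added 1 h before LPS (250 ng/mL) and ATP (1.25 mM) stimulation; lower signal means less secretion.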
Active calls of the source: *; ? = inconclusive; · = no result given; [ ] = another dose, or the depositor's remark. Most compounds without a hit are left out; they make up all but 18% or so of the library. Unless noted, calls follow the shape of the dose curve; as a rule, active = well fitted curve in the direction sought with a large enough effect; inconclusive = small, poorly fitted or top-dose-only effect, or another doubt; inactive = no such curve, though single readings can be large; an effect the other way counts as inactive or inconclusive. Unless noted, % is scaled to controls: 0 for no effect and ±100 for the full control effect.

SMILES	TDP1 cell CPT	DT40 TDP1 no CPT	LDHA inh	RORg inh	VP16 counter	IL1B secr inh
Cc1cccc(NC(=S)NC2CC3CCC(C2)N3Cc2ccco2)c1 (stereo not given)	-22%	-9%	-6	-39%	-4%	0
COc1ccc(-c2noc(CCCC(=O)Nc3ccc(C(N)=O)cc3)n2)cc1	-24%	-25%	-9	1.6µM*	2.5µM*	40
CC(C)(C)C(=O)COC(=O)c1ccccc1SCC(=O)NCCc1ccc2c(c1)OCCO2	·	·	0	·	·	·
Cc1ccc2nc(-c3ccccc3)c(C)c(C(=O)O)c2c1	·	·	19	·	·	·
O=S(=O)(c1ccc2ccccc2c1)N1CCN(c2ccc(O)cc2)CC1	6.5µM*	8.2µM*	3	·	·	29
Cc1ccc(-c2cc(C(=O)Nc3nccs3)c3ccccc3n2)c(C)c1	13µM*	13µM*	-5	4.5µM*	6.3µM*	3
CCCCN1C(=O)C(CC(=O)NCCCCc2ccccc2)CC(C(=O)N2CCCCCC2)=C1C (stereo not given)	18µM*	18µM*	2	·	·	0
CCCCC[C@@H](C)N1C[C@@H](COCc2ccccc2)Oc2cc(N3CCC[C@@H]3COC)ccc2S1(=O)=O	?	16µM*	3	·	·	56
CCOc1ccc(C(c2c(C)[nH]n(-c3ccccc3)c2=O)c2c(C)[nH]n(-c3ccccc3)c2=O)cc1OC	-14%	-18%	7	·	·	·
CCC1COCCS(=O)(=O)N1Cc1ccccc1F (stereo not given)	-22%	-4%	1	-22%	2%	9
CCc1ccc(NC(=O)OCC(C)C)cc1	·	·	14	·	·	·
C=CCn1c(SCC(=O)Nc2sccc2C(N)=O)nc2sc(CC)cc2c1=O	?	26µM*	-6	-3%	-6%	-30
Cc1c(-c2cccs2)nc2ccccc2c1C(=O)O	·	·	-2	·	·	·
COc1ccc(S(=O)(=O)N(Cc2cc3ccccc3[nH]c2=O)C(C)C)cc1	·	·	3	·	·	·
O=C(Cn1cnc2ccccc21)Nc1ccc2c(c1)OCCCO2	8.2µM*	2.3µM*	1	·	·	0
CCOc1cc(/C=C/C(=O)c2ccc(C3CCCCC3)cc2)ccc1OC	·	·	-17	·	·	·
CN(C(=O)c1cccc(NC(=O)Cc2ccc(NC(=O)C3CCCN(C(=O)C4CCCC4)C3)cc2)c1)C1CCCCC1 (stereo not given)	?	16µM*	-1	·	·	31
Cc1ccc(NC(=O)CN(C)C(=O)Cn2ncc(Cl)c(Cl)c2=O)cc1	3.3µM*	2.6µM*	-2	16%	-9%	-105*
COc1ccc(-c2nn(-c3ccccc3)cc2/C=N/N=C(N)N)cc1OC	23µM*	13µM*	0	25%	-7%	?
Cc1ccc(C(=O)Nc2c(N3CCCC3)c3ccccc3oc2=O)cc1	·	·	13	·	·	·
Cn1c(CCNC(=O)c2ccccc2F)nnc1SCC(=O)N1CCOCC1	·	·	3	·	·	·
COCCOC(=O)c1oc2c(c1C)C(=O)CC(c1ccco1)C2 (stereo not given)	·	·	2	·	·	·
COc1ccccc1C(=O)Nc1ccc(S(=O)(=O)N2CCc3ccccc32)cc1	?	21µM*	-3	16%	7%	-9
CCOC(=O)N1CCN(C(=O)c2ccc3c(=O)n(-c4ccccc4F)c(=S)[nH]c3c2)CC1	-17%	-6%	1	-15%	10%	56
Cc1cc(NC(=O)CN(C)S(=O)(=O)c2ccc3c(c2)CCC(=O)N3)ccc1Br	29µM*	21µM*	-12	·	·	·
SMILES	TDP1 cell CPT	DT40 TDP1 no CPT	LDHA inh	RORg inh	VP16 counter	IL1B secr inh
Cn1nnnc1SCCCNCc1cccc(OCc2ccc(F)cc2)c1	?	23µM*	-7	·	·	·
O=C(CSC1=Nc2ccccc2N=C(c2ccc(F)cc2)C1)Nc1ccc(Cl)cc1	21µM*	26µM*	-1	·	·	·
Cc1cc([N+](=O)[O-])nn1CCCC(=O)Nc1sc2c(c1C(N)=O)CCCC2	?	18µM*	-7	1%	-20%	?
O=C(O)CCC(=O)N1N=C(c2ccc(Cl)cc2)CC1c1ccc2nccnc2c1 (stereo not given)	·	·	-12	·	·	·
NC(=O)c1cccn1Cc1cccc(Cl)c1	21µM*	?	-1	?	?	20
COCCn1c(-c2ccc(OCc3ccc(F)cc3)c(OC)c2)nc2c1c(=O)[nH]c(=O)n2CC(C)C	·	·	1	·	·	·
CCNC(=O)c1c(NC(C)=O)sc2c1CCCC2	1%	8%	-3	1%	-6%	-9
O=C(Nc1ccc(Cc2nc3ccccc3s2)cc1)C1CCCC1	·	·	-10	·	·	·
CC(Sc1nnc2ccccn12)C(=O)c1ccc(Br)cc1 (stereo not given)	·	·	-8	·	·	·
CCCCn1nnnc1C(c1ccccc1)N1CCN(c2ncccc2C(F)(F)F)CC1 (stereo not given)	?	18µM*	1	·	·	-51*
COc1ccc(C(=O)NC(=S)Nc2ccc(S(N)(=O)=O)cc2)cc1	-3%	-10%	-4	-11%	10%	-9
COc1ccc(Nc2nc(N)nc(CSC(=S)N3CCCCC3C)n2)cc1 (stereo not given)	?	18µM*	-9	13µM*	-1%	-62*
COc1cc(C)c(CN2CCOc3ccc(C(O)c4cccnc4)cc3C2)cc1C (stereo not given)	-5%[9.04 µM]	18µM*	·	·	·	·
O=C(Nc1cc(-c2ccccc2)nn1-c1c(Cl)cccc1Cl)c1ccc(F)cc1	21µM*	18µM*	-12	·	·	-25
COc1ccc(-c2nnn(CC(=O)N(Cc3cccs3)C(C)C(=O)NCCC(C)C)n2)cc1OC (stereo not given)	15µM*	21µM*	-3	25%	1%	0

Compound activity (PubChem)
